Reference: PubChem BioAssay AID1159580 (chemical genetic matrix, 2015)
Where “and” joins values, the source holds several entries; their conditions need not be identical. Equal values may be shown once. Out of some 5,500 compounds screened, about 2,000 (36%) were called active. Inconclusive results (about 18%) are left out. No stated cut-off is given here; in the data, active means normalized growth mostly below about 0.91 (no sharp cut-off); inconclusive means no clear call, values can overlap the other calls; inactive means mostly above about 0.92. The list shows a part of the results.

Test: chemical genetic growth profiling, strain panel (AID 1159580);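 further: tested at 20 µM; growth read once vehicle control cultures reached saturation at 30 °C; 1 = growth at the plate median or of vehicle wells; lower values mean less growth of the strain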
Settings: S. cerevisiae deletion strains, growth OD

Measured: normalized growth

NS(=O)(=O)c1cc2c(cc1Cl)NC(CSCc1ccccc1)=NS2(=O)=O
inactive: locus YAL021C, strain ccr4, active compounds read low 0.986 | locus YAL026C, strain drs2, active compounds read low 1.01 | locus YAL030W, strain snc1, active compounds read low 1.01 | locus YBL061C, strain skt5, active compounds read low 1.02 | locus YBR009C, strain hhf1, active compounds read low 0.993 | locus YBR021W, strain FUR4, active compounds read low 0.973 | locus YBR023C, strain chs3, active compounds read low 1.04 | locus YBR171W, strain sec66, active compounds read low 1.03 | locus YBR229C, strain ROT2, active compounds read low 0.986 | locus YBR231C, strain swc5, active compounds read low 1.02 | locus YBR279W, strain paf1, active compounds read low 1.01 | locus YCL011C, strain gbp2, active compounds read low 1.01 | locus YCL016C, strain dcc1, active compounds read low 0.993 | locus YCL029C, strain bik1, active compounds read low 0.988 | locus YCL061C, strain MRC1, active compounds read low 1.01 | locus YCL069W, strain vba3, active compounds read low 1.01 | locus YCR088W, strain abp1, active compounds read low 1.01 | locus YDL005C, strain med2, active compounds read low 1 | locus YDL035C, strain GPR1, active compounds read low 1.04 | locus YDL040C, strain nat1, active compounds read low 0.995 | locus YDL074C, strain BRE1, active compounds read low 0.99 | locus YDL101C, strain DUN1, active compounds read low 0.973 | locus YDL134C, strain PPH21, active compounds read low 1.02 | locus YDL185W, strain tfp1, active compounds read low 0.989 | locus YDL192W, strain arf1, active compounds read low 0.997 | locus YDR001C, strain nth1, active compounds read low 1.03 | locus YDR069C, strain doa4, active compounds read low 1.04 | locus YDR101C, strain arx1, active compounds read low 0.987 | locus YDR137W, strain rgp1, active compounds read low 1.02 | locus YDR159W, strain sac3, active compounds read low 1 | locus YDR162C, strain NBP2, active compounds read low 1.03 | locus YDR195W, strain ref2 1.03 | locus YDR297W, strain sur2, active compounds read low 1.02 | locus YDR318W, strain mcm21, active compounds read low 0.991 | locus YDR334W, strain swr1, active compounds read low 1.02 | locus YDR335W, strain msn5, active compounds read low 1.02 | locus YDR388W, active compounds read low 0.978 | locus YDR392W, strain spt3, active compounds read low 0.948 | locus YDR502C, strain sam2, active compounds read low 0.988 | locus YEL003W, strain gim4, active compounds read low 1.03 | locus YEL037C, strain rad23, active compounds read low 1.02 | locus YEL061C, strain CIN8 (second series), active compounds read low 1.05 | locus YEL061C, strain CIN8, active compounds read low 0.995 | locus YER015W, strain faa2, active compounds read low 1.01 | locus YER016W, strain bim1, active compounds read low 1 | locus YER110C, active compounds read low 0.965 | locus YER111C, strain swi4, active compounds read low 1.03 | locus YER155C, strain BEM2 (second series), active compounds read low 1.04 | locus YER155C, strain BEM2, active compounds read low 0.981 | locus YER167W, strain BCK2, active compounds read low 1 | locus YFR010W, strain ubp6, active compounds read low 1.03 | locus YGL078C, strain dbp3, active compounds read low 0.991 | locus YGL086W, strain mad1, active compounds read low 0.989 | locus YGL167C, strain pmr1, active compounds read low 1.03 | locus YGL173C, strain kem1, active compounds read low 1.01 | locus YGL227W, strain vid30, active compounds read low 1.02 | locus YGL240W, strain doc1, active compounds read low 1.03 | locus YGL248W, strain PDE1, active compounds read low 0.98 | locus YGL253W, strain hxk2, active compounds read low 1.01 | locus YGR078C, strain PAC10, active compounds read low 0.986 | locus YGR135W, strain pre9, active compounds read low 0.992 | locus YGR252W, strain gcn5, active compounds read low 1.01 | locus YHR013C, strain ard1, active compounds read low 0.975 | locus YHR027C, strain rpn1, active compounds read low 1.01 | locus YHR030C, strain SLT2, active compounds read low 0.99 and 0.983 | locus YHR079C, strain IRE1 (second series), active compounds read low 0.984 | locus YHR079C, strain IRE1, active compounds read low 0.977 | locus YHR094C, strain hxt1, active compounds read low 0.97 | locus YHR129C, strain ARP1, active compounds read low 0.984 | locus YHR142W, strain chs7, active compounds read low 1.02 | locus YHR200W, strain rpn10, active compounds read low 0.989 | locus YIL066C, strain RNR3, active compounds read low 1.01 | locus YIL073C, strain SPO22, active compounds read low 0.99 | locus YIL125W, strain kgd1, active compounds read low 0.986 | locus YIR030C, strain dcg1, active compounds read low 0.993 | locus YJL092W, strain hpr5, active compounds read low 1.02 | locus YJL095W, strain BCK1 (second series), active compounds read low 1.02 | locus YJL095W, strain BCK1, active compounds read low 0.954 and 0.975 | locus YJL115W, strain asf1, active compounds read low 1.02 | locus YJL129C, strain trk1, active compounds read low 1.06 | locus YJL134W, strain LCB3, active compounds read low 0.987 | locus YJL154C, strain vps35, active compounds read low 1.03 | locus YJL164C, strain tpk1, active compounds read low 0.977 | locus YJL166W, strain qcr8, active compounds read low 1.04 | locus YJL168C, strain set2, active compounds read low 0.992 | locus YJL187C, strain SWE1 (second series), active compounds read low 0.965 | locus YJR043C, strain POL32, active compounds read low 1.04 | locus YJR066W, strain TOR1, active compounds read low 0.931
